Measurements published in the supplement of paper PMC10849652.
Targets with a hit are over-represented here; the source holds about 7,900 in all. About 0.6% of all pairs of compound and target were hits.

compound: c1cn2cc(-c3ccc4cn[nH]c4c3)nc(Nc3ccc(N4CCOCC4)cc3)c2n1 [entospletinib]; test: log2 fold change, soluble protein after heating vs DMSO (PISA); higher = thermal stabilisation; K562 cells, 10 uM, 30 min; active = over 0.2 and 3.5 SD of the protein, either way, in both replicates (recomputed)
Summary of the method: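 Thermal stability values are relative to control samples and come from duplicates. They are expressed as log2 fold changes. For measurement, K562 cells (2×10^6 cells/mL) received 10 μM compound for 30 min, and aliquots were heated for 3 min over 48°C-58°C, pooled, and extracted at 4°C in PBS with 0.5% NP-40. Soluble protein, the supernatant after 21,000xg for 90 min, was quantified by TMTpro 16plex LC-MS/MS with equalised channel sums.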

Sequence of UniProt Q9BZQ8 (Q9BZQ8 whole entry, looked up): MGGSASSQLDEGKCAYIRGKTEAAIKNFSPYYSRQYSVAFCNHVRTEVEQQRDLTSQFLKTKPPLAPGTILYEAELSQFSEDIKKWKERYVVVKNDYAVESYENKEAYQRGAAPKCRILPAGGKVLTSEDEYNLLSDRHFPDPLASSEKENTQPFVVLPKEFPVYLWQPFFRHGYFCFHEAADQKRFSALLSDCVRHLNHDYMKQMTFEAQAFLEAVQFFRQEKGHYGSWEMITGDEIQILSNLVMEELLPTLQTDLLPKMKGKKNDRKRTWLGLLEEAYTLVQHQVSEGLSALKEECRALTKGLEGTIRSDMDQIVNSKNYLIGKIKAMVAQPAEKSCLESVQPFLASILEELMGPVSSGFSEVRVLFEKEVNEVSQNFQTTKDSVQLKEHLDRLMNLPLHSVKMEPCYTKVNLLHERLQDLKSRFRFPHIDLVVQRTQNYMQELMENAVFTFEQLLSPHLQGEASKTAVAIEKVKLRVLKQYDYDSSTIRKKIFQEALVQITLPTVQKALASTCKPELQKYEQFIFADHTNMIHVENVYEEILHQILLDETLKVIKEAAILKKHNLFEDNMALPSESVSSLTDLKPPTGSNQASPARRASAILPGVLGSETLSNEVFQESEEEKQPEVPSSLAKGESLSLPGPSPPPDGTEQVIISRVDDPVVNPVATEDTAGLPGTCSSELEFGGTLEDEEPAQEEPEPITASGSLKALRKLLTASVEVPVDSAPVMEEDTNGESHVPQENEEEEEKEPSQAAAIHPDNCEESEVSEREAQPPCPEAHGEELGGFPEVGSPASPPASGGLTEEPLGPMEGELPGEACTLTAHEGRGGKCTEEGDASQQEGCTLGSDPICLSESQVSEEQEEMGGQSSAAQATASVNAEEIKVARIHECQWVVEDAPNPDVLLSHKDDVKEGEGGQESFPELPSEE
Sequence of UniProt Q96MF7 (Q96MF7 whole entry, looked up): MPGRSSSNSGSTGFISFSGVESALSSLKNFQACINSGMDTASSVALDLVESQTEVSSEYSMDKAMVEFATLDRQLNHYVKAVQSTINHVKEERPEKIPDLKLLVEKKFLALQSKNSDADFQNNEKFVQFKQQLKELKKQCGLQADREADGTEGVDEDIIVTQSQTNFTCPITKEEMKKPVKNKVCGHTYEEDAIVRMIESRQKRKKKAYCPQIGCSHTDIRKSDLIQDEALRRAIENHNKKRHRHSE
Sequence of UniProt O43809 (O43809 whole entry, looked up): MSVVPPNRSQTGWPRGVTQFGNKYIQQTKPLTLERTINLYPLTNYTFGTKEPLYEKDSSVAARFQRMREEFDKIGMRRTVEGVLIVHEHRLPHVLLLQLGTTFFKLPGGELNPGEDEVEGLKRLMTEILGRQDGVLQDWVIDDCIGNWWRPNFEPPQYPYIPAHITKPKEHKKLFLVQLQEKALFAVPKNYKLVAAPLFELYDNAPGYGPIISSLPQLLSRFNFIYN
Sequence of UniProt Q86VX9 (Q86VX9 whole entry, looked up): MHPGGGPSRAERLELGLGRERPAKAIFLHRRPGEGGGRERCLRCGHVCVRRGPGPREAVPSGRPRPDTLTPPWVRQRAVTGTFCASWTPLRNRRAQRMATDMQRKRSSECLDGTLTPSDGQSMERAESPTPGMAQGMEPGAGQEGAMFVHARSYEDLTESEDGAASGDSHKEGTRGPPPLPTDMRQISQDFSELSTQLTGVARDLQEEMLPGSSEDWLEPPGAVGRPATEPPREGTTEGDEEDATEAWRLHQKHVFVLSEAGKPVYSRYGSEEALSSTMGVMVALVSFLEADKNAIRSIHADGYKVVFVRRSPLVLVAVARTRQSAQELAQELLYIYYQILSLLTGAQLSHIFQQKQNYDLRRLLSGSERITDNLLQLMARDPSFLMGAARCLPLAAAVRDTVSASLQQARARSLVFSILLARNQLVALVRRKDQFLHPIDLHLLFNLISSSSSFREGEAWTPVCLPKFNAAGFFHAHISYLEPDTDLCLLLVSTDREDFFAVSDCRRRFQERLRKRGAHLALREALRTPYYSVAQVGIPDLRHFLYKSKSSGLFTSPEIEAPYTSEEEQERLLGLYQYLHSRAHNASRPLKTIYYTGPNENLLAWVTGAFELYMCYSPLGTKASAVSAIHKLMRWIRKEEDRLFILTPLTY
Sequence of UniProt Q969V5 (Q969V5 whole entry, looked up): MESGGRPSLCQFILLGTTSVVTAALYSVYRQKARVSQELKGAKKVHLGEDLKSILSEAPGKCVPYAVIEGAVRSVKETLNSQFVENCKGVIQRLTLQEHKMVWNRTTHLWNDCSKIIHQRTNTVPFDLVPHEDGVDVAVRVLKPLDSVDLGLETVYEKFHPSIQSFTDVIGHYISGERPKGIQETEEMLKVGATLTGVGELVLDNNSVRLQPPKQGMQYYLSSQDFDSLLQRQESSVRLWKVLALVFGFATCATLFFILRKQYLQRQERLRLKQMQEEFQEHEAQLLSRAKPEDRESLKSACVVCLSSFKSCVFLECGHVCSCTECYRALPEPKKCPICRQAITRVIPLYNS
Sequence of UniProt Q8N573 (Q8N573 whole entry, looked up): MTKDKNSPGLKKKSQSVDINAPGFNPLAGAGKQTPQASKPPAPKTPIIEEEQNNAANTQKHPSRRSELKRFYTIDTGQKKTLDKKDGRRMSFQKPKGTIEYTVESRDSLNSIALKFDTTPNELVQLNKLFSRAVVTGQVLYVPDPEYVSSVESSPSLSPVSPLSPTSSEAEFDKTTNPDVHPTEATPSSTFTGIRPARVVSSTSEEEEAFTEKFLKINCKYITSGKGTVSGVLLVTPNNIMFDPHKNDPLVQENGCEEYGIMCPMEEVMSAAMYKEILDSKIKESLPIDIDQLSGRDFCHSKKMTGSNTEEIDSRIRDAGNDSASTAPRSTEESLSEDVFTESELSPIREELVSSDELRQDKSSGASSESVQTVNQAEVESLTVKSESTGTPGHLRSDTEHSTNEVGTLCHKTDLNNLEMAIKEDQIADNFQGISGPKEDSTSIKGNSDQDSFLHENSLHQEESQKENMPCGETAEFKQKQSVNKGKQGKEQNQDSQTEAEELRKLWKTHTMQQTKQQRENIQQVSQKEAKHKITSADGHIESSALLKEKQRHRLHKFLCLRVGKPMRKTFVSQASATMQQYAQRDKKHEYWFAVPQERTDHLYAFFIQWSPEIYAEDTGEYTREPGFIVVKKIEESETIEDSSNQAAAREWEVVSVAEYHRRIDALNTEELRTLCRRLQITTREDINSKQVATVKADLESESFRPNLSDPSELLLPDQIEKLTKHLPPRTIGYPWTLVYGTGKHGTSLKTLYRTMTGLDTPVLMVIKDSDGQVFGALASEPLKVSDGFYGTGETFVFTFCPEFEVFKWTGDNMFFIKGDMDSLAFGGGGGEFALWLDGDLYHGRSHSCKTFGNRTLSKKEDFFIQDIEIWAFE
Sequence of UniProt Q08J23 (Q08J23 whole entry, looked up): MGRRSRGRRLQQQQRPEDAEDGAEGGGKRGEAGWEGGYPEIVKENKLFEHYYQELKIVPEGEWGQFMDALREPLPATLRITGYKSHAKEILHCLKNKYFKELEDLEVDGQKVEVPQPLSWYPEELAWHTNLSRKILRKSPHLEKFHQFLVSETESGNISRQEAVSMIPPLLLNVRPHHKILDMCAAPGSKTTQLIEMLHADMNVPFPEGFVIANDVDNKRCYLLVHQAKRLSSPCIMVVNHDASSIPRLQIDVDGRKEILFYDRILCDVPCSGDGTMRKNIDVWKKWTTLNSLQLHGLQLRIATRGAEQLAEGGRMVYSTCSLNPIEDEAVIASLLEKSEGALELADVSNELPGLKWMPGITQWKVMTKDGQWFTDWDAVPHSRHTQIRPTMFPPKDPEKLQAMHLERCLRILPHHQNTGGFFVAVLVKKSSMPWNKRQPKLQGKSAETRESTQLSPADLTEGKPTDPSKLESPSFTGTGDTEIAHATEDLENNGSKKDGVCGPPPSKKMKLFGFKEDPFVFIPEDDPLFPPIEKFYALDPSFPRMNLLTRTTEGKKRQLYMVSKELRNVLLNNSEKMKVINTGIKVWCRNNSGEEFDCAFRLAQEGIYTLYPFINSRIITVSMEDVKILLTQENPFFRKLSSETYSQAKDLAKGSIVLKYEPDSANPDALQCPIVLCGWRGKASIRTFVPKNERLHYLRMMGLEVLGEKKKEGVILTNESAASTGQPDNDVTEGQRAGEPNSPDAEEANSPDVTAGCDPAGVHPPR
Sequence of UniProt Q9BUK6 (Q9BUK6 whole entry, looked up): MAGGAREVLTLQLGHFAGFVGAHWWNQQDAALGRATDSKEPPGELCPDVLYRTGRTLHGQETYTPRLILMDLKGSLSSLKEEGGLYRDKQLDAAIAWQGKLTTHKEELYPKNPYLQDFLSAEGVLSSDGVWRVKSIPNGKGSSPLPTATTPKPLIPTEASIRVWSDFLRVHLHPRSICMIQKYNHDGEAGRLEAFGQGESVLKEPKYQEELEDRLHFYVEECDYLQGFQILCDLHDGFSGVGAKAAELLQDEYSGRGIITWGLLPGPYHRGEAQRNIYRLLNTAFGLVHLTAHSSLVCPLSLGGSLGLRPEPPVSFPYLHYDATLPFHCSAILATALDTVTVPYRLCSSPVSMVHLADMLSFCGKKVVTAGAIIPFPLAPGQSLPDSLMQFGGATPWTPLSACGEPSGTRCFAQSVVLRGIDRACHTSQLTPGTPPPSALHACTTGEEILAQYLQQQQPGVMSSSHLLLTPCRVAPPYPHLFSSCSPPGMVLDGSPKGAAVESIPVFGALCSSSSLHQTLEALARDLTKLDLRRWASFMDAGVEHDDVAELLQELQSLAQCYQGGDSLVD
Sequence of UniProt P15531 (P15531 whole entry, looked up): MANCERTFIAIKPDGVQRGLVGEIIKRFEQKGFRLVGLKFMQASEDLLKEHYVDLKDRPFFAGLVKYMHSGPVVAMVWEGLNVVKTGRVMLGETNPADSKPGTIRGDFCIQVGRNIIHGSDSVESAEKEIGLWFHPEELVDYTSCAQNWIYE
Sequence of UniProt Q9UI09 (Q9UI09 whole entry, looked up): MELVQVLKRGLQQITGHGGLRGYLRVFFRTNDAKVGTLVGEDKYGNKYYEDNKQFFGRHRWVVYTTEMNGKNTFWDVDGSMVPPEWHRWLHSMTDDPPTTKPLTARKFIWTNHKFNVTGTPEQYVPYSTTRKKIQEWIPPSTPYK

log2 fold change, inactive:
OXSM (UniProt Q9NWU1) -0.023
NUP98 (UniProt P52948) 0.003
MRPS26 (UniProt Q9BYN8) 0.078
NUP160 (UniProt Q12769) 0.03
NMD3 (UniProt Q96D46) -0.001
OSTM1 (UniProt Q86WC4) 0.118
NFATC2 (UniProt Q13469) -0.012
NIBAN1 (UniProt Q9BZQ8) 0.055
NME1 isoform 2 (UniProt P15531) 0.031
ORC5 (UniProt O43913) 0.012
NFATC3 (UniProt Q12968) 0.153
NARS2 (UniProt Q96I59) -0.01
NAP1L1 (UniProt P55209) 0.028
OXR1 (UniProt Q8N573) -0.019
NSMCE2 (UniProt Q96MF7) -0.052
NUCKS1 (UniProt Q9H1E3) -0.02
MUL1 (UniProt Q969V5) -0.005
MON1A (UniProt Q86VX9) 0.041
MT-ND1 (UniProt P03886) 0.1
MSTO1 (UniProt Q9BUK6) -0.068
NSUN2 (UniProt Q08J23) 0.011
PAAF1 (UniProt Q9BRP4) -0.023
NDUFA12 (UniProt Q9UI09) -0.025
NUDT21 (UniProt O43809) 0.016
